Source: PubChem BioAssay (National Center for Advancing Translational Sciences (NCATS))
Marburg entry inh: blocks Marburg virus binding to or entry into cells; Marburg virus pseudotyped entry inhibition, cell reporter; Potency, µM (highest dose often 37.8 µM), inactives show at the highest dose activity change, negative = inhibition, hits mostly inhibitors; 1.8% of 300,000 active; AID 540276; calls by dose curve; tested in HEK293 cells; note: potency is the fitted concentration of half-maximal effect
FMDV antiviral: blocks foot and mouth disease virus; FMDV antiviral cell-based qHTS; Potency, µM (top dose mostly 57.9 µM), inactives show at the top dose activity change, negative = inhibition, most hits filed as inhibitors; 1.2% of 410,000 active; calls by dose curve; tested in HEK293T cells; note: read-out not given here; potency is the fitted concentration of half-maximal effect; nearly all actives have a fitted effect of over 45% in size
Lassa entry inh: blocks Lassa virus binding to or entry into cells; Lassa virus pseudotype entry inhibition, cell reporter; Potency, µM (doses to about 37.9 µM), without a hit: at the highest dose activity change, negative = inhibition, most hits filed as inhibitors; 1.2% of 300,000 active; AID 540256; calls by dose curve; tested in HEK293 cells; note: potency is the fitted concentration of half-maximal effect; nearly all actives have a fitted effect of over 50% in size
HCMV inh: human cytomegalovirus inhibition; AID 1259415; activity change, negative = inhibition, % at 57.5 µM; HFF cells, HCMV-luciferase reporter, 72 h; active compounds read low; 4.5% of 410,000 active; in the data active = activity change below about -60%; inconclusive = no clear call, values can overlap the other calls; inactive = above about -39%
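Screen run at 2 compound doses on HFFs infected with reporter HCMV, MOI 1 PFU/cell. Luciferase activity from cell lysates at 72 h post infection gave inhibition relative to buffer-only and Salinomycin wells.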
Numbers without * were called inactive; ? = inconclusive; nt = not tested or not shown; [ ] = remark or other dose. Only some compounds are listed: those with a hit (about 6.2% of all), similar ones and a draw of the others. % is set by controls: 0 for no effect and ±100 for the full control effect.

SMILES	Marburg entry inh	FMDV antiviral	Lassa entry inh	HCMV inh
OC(CCN1CCCC1)(c1ccccc1)C1CCCCC1 (stereo unspecified)	?	0.0%	?	-60.3*
c1ccc(N2CCN(c3nnc(Cc4cccnc4)c4ccccc34)CC2)nc1	16.5%	10µM*	0.2%	?
COc1ccc2cc(CN(Cc3ccco3)C(c3nnnn3C3CCCCC3)C(C)C)c(=O)[nH]c2c1 (stereo unspecified)	0.4%	15.8µM*	7.6%	-23.5
COc1ccc(/C=N\NC(=O)COc2ccc(C(C)(C)C)cc2)cc1Cn1nc(C)cc1C	?	?	2.24µM*	-9.8
Cc1cc2nc(-c3ccc(SCC(=O)Nc4ccc5c(c4)OCCO5)nc3)[nH]c2cc1C	?	nt	-15.9%	-68.3*
CC(=O)Nc1cncc(-c2ccccc2C(C)=O)n1	nt	25.8%	nt	-17.1
CCn1c(O)c(/C=C2\C=NN=C2c2ccc(C)cc2)sc1=S	1.1%[46.1 µM]	-7.5%	2.6%	-8.5
O=C(CC1C(=O)N(c2ccc(F)cc2)C(=O)N1Cc1ccc2c(c1)OCO2)Nc1ccc(F)cc1 (stereo unspecified)	-7.1%[46.1 µM]	-2.1%	-13.4%[46.1 µM]	-0.7
CC(Oc1ccccc1)C(=O)Nc1ccc(C(=O)OCc2cc(=O)n3ccsc3n2)cc1 (stereo unspecified)	nt	25.1µM*	?	6.2
O=C(Nc1ccc(N2CCOCC2)c(Cl)c1)c1ccc2c(c1)OCCO2	nt	-16.7%	nt	-61.4*
Fc1ccccc1NC(=S)NNc1ncc(C(F)(F)F)cc1Cl	7.94µM*	?	?	-39.2
CCNC(=O)C1CCCN(C(=O)c2cc(F)cc(F)c2)CC1 (stereo unspecified)	nt	-14.1%	nt	-92.7*
O=C(NCCc1ccc(Cl)cc1)C1CCC(=O)N(C2CCCCCC2)C1 (stereo unspecified)	-6.0%[46.1 µM]	-5.7%	4.9%[46.1 µM]	-61.2*
CC(=O)c1ccc(F)c(-c2cc(C)cc3c2OC(CNC(=O)Cn2nc(C)nc2C)C3)c1 (stereo unspecified)	nt	-12.9%	nt	nt
COc1cc(NC(=O)Cn2cnc3sc(C)c(S(=O)(=O)N4CCC(C)CC4)c3c2=O)cc(OC)c1OC	0.1%[46.1 µM]	-14.3%	12.7%[46.1 µM]	1.9
Cc1cc(C)n(-c2nc3ccccc3nc2Nc2ccc(Cl)c(C(=O)OC(C)C)c2)n1	24.1%[46.1 µM]	-16.7%	4.7%[46.1 µM]	19.0
O=C(NCCc1cccs1)c1ccc(Cn2c(SCc3cccc(F)c3)nc3cccnc32)cc1	?	-16.3%	nt	-5.1
Cc1c(C(=O)c2no[n+]([O-])c2C(=O)c2cnn(C)c2C)cnn1C	-2.5%	39.8µM*	2.3%	-107.0*
CCOC(=O)OC[C@H]1O[C@H](c2cc(C)cc(C)c2)C=C[C@H]1OC(=O)OCC	1.9%[14.2 µM]	nt	nt	nt
COCCCN1C(=O)C(=O)/C(=C(/O)c2ccc(OC)cc2)C1c1cccc(OC)c1 (stereo unspecified)	-0.7%	-5.4%	11.9%	-102.3*
COc1ccc(/C=C2\CCc3ccccc3C2=O)cc1Cn1cccn1	18.3µM*	-98.9%	?	?
Cn1cccc1/C=C1/C(=O)NC(=S)N(Cc2ccc(F)cc2)C1=O	5.1%[46.1 µM]	28.2µM*	-19.8%	?
CCOCCn1c(=NC(=O)c2cc(Cl)sc2Cl)sc2cc(S(N)(=O)=O)ccc21	-5.2%	nt	2.2%	nt
COc1cc(-c2nccc3[nH]nc(-c4ccccc4)c23)cc(OC)c1OC	nt	nt	nt	-18.9
CCOC(=O)C1CCCN(C(=O)c2cnn(-c3nccc(-c4cc(C)sc4C)n3)c2C)C1 (stereo unspecified)	nt	26.1%	nt	nt
SMILES	Marburg entry inh	FMDV antiviral	Lassa entry inh	HCMV inh
Cc1cc2oc(C(=O)Nc3c(C(=O)Nc4ccccc4)oc4ccccc34)cc(=O)c2cc1C	18.7%[46.1 µM]	-11.7%	?	22.1
CC(C)OCCCNc1ncnc2c1[nH]c1ccccc12	?	17.8µM*	?	-75.3*
CCOC(=O)c1ccccc1NC(=O)c1sc2ncn(CC)c(=O)c2c1C	nt	-8.7%	-15.2%[46.1 µM]	20.9
CCCc1c(-c2ccc(F)cc2F)ncn1Cc1ccccc1OC	nt	?	nt	-78.3*
CC1CCN(C(=O)CSc2c3c(nc4ccc(Cl)cc24)CCCC3)CC1	22.1%[46.1 µM]	?	1.2%[46.1 µM]	-39.1
Nn1c(SCc2ccccc2)nc2c(cnn2-c2ccccc2)c1=O	nt	22.3%	nt	28.8
COc1ccc(/C=C2\N=C(SC)N(c3ccccc3OC)C2=O)cc1	nt	?	nt	-95.9*
O=C(NCc1cccc(Cl)c1)C1CCCN(c2ncnc3c2nc2n3CCCCC2)C1 (stereo unspecified)	?	-21.9%	?	-66.7*
COc1ccc(-n2c(CNc3ccc(C)cc3)nnc2SCc2ccccc2)cc1	?	-13.7%	11.2µM*	32.5
CCCCCC(=O)N1C[C@H](n2cc(C3CC3)nn2)[C@@H](O)C[C@H]1c1ccc(Cl)cc1	nt	nt	-37.0%[46.1 µM]	nt
Cc1onc(-c2ccccc2[N+](=O)[O-])c1-c1ccccc1[N+](=O)[O-]	nt	nt	nt	-8.3
CN(C(=O)CSc1nc(-c2ccccc2)no1)c1ccc(F)cc1	nt	-7.8%	8.0%[46.1 µM]	-23.9
COCCNC(=O)C1(C)CCN(Cc2ccc(C(C)C)cc2)C1 (stereo unspecified)	nt	-20.7%	nt	?
